Measured values: the supplement of paper PMC11417369
± gives the standard deviation of the averaged measurements. The full ranking holds about 25,000 sequences; the median of “ln(normalized median fluorescence intensity)” is about 8.6, and the highest 2% start at about 10. The list comes from a sample in which the highest values are over-represented; it also holds similar and randomly drawn sequences.

tested on: PfAP2-EXP AP2 domain (GST-tagged); test: gcPBM binding intensity (ln(normalized median fluorescence intensity)); higher = stronger DNA binding
Summary of the method: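 In this array assay, P. falciparum DNA-binding domains with a GST tag, expressed in E. coli, were applied for 1 h to primer-extended double-stranded 36-bp intergenic genomic probes and negative controls on an Agilent 4 × 180k array. Bound protein was visualised with Alexa488 anti-GST antibody at 488 nm. Binding intensity is the highest Masliner-normalised natural-log median intensity across replicate spots of either probe orientation.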

Sequence	gcPBM binding intensity (ln)
ATACATATACACATATGTACATATGAAAAGAAAAAT [XGTACX_site6445]	8.94 ± 0.45
TATAGAAAATTTATATGTACATATATATATATATAT [XGTACX_site4451]	10.1 ± 0.44
AATAAATTATATATCACACATATATATTTATATTTA [CACACA_site5964]	8.13 ± 0.23
TATATATATATATAAGTGCATATAAAAATCGTTCGT	10.3 ± 0.18
TAGATACATACACGCACACACATATATAAATAAATA [CACACA_site6157]	8.69 ± 0.49
TTTTATATATTATATACACACATATATATATATATA [CACACA_site2999]	10.2 ± 0.32
ATATATATATTTACATGTACACATCTATATATAAAC [XGTACX_site5581]	9.445 ± 0.049
TCATAAAAAGGAATCTTTAAGATATTTTATAAGCTC [XGTACX_negctrl_site18]	8.06 ± 0.5
TACATTTAAAAAAAAACACACATATTTATATTTATA [CACACA_site7236]	8.01 ± 0.49
ATAAAAAATATCACATAAAATAAAAAAAGAAAGGAT [XGTACX_negctrl_site294]	9.06 ± 0.52
CTATATATATATTTCAGTACATATTAAGAATATATA [XGTACX_site4860]	8.31 ± 0.38
AAAAATTTTATATTCACACACATATATATATATATA [CACACA_site624]	10.2 ± 0.42
GTTATTAAATAATTCACACACATATATAAATAAATA [CACACA_site7129]	8.31 ± 0.48
ATAAAAAAATAAATTAGTACATATATATATATATAT [XGTACX_site6971]	10.1 ± 0.35
AAAAAATGATAATATACACACTTATGGGAGAGCGCA [CACACA_site5398]	8.275 ± 0.078
AATACCCAAGGACACACACACACATATATATATATA [CACACA_site8345]	10.2 ± 0.26
ATATATATATATATATGTACATATATATTGTTGATC [XGTACX_site8893]	10.1 ± 0.26
GTATATAATTATATATGTACTAAATAAATATTTTTA [XGTACX_site6062]	8.29 ± 0.39
AGTATACATATATATACACACACATATATATATATA [CACACA_site7883]	9.98 ± 0.62
ATATAATTCAAATACAGTACATATACAATATATACA [XGTACX_site1191]	8.21 ± 0.3
ATATAAAAATTAAAATGTACATATCTTATTATAATA [XGTACX_site983]	8.32 ± 0.34
AATGATTTTGATTAACGTACGTACAAATATATATAT [XGTACX_site6604]	9.31 ± 0.057
ATATAAAAAGTGTATCGTACATTTACTTATTTTATA [XGTACX_site6249]	8.46 ± 0.3

Sequence	gcPBM binding intensity (ln)
TTTAATAATATTTAGGTGCTATATATTATATGTATA	8.32 ± 0.21
TATATTTTACTCTTCACACATATACTCAATTTATAT [CACACA_site5357]	8.94 ± 0.31
TTATAAGATTTATGTACACACATATACTCACCTCTA [CACACA_site729]	8.51 ± 0.25
ATATAACACAAGGGCACACATATACCTTTCCTTTTT [CACACA_site412]	8.77 ± 0.36
AAAAAAAAAAAAAAAAAAAAAAAAAAATATATATAT [CACACA_negctrl_site271]	9.795 ± 0.049
AGAATCACCAAATATGTACACACCTTAACATGTTTA [CACACA_site2068]	9.01 ± 0.46
AATTGCATAATATATTCACACATTTTTAAGTGATAC [CACACA_site5679]	8.38 ± 0.35
ATATATATATATATATGTACATAATTAATAATTAGA [XGTACX_site5672]	10.3 ± 0.25
CTAAACCTTTTGAGCACACATATATATATATATATA [CACACA_site1782]	10.4 ± 0.16
AAATAAATAAATATACGTACATATATATAATATATA [XGTACX_site5124]	8.52 ± 0.15
GTAAGTTGTGCATTCACACACATATAAATATAAATA [CACACA_site7536]	8.66 ± 0.24
TATAAAAAAAAAAAATATATATATATATAAATATAA [TGCATGCA_negctrl_site367]	8.2 ± 0.31
AAAAAAATAAATAAATGTACATATATAAAACATTGT [XGTACX_site2136]	8.87 ± 0.33
TAGTTGTGAGTTACATGTACATGTATTTATTTTTTA [XGTACX_site7088]	8.88 ± 0.47
ATACAATAATATAAATGTACAAATTATATCTTCATT [XGTACX_site8994]	8.37 ± 0.33
ATATATATATATATATGTACATAATGCATATAATAT [XGTACX_site6142]	10.2 ± 0.56
AAAACTATATTAATGTGTACACATCAAAATATTAAT [XGTACX_site6767]	8.65 ± 0.13
ATACTTTTAAATTGATGTACTTTATTTATAAGGTGA [XGTACX_site6746]	8.38 ± 0.38
TCGTCACTTTAATATTGTACATATATATATATATAT [XGTACX_site8046]	10.3 ± 0.13
ATTTTTTTTTTTAATACACACAATTTTGATGAAGCA [CACACA_site3157]	8.26 ± 0.41
TTATATTAAACAAACACACACATATATATATATATA [CACACA_site2382]	10.1 ± 0.47
AAAATTATATATTATAGTACATAAAATTTTGATATA [XGTACX_site994]	8.39 ± 0.35
